# Inconclusive results are not listed. Activity calls are given as the source filed them. Calls follow the shape of the dose curve; as a rule, active = well fitted inhibition curve with a large enough effect; inconclusive = small, poorly fitted or top-dose-only effect; inactive = flat fitted curve, though single readings scatter.
# Target: Papain (Carica papaya) (UniProt P00784)
# Assay: Confirmatory qHTS assay for inhibitors of the protease papain
# Details: papain Z-FR-AMC cleavage, fluorescence
# Description: Principal Investigator: Sam Michael National Center for Advancing Translational Sciences, National Institutes of Health, Rockville, MD Current high-throughput screening (HTS) assay validation is often a manual process, though this can be enhanced by design-of-experiment approaches. An artificial intelligence-driven (AI/ML) assay optimization was developed as part of the NCATS A Specialized Platform for Innovative Research Exploration (ASPIRE) Initiative to accelerate preclinical drug discovery. We describe the development of an autonomous Cloud-based computational driven assay optimization system using the Kebotix adaptive optimization algorithm. […]
# PROTOCOL TABLE SEQUENCE No. (e.g., 1, 2, 3, etc.); PARAMETER (e.g., Cells, Incubation, Reagent, etc.); VALUE and DESCRIPTION. 1; Reagent; 3 uL; 4/3x Enzyme solution (working concentration of 5 nM) or 3 uL buffer 2; Compounds; 17 nL; library compounds and controls (working concentration of 169 nM - […]) 3; Time; 15 min; room temperature incubation 4; Reagent; 1 uL; 4x 2 uM Z-FR-AMC substrate 5; Centrifugation; 1000 rpm; 15 sec centrigure 6; Detection; Fluorescence Read 1; ViewLux plate reader 7; Time; 10 min; room temperature incubation 8; Detection; Fluorescence Read 2; ViewLux plate reader NOTES (numbers refer to Sequence numbers above; values are from representative experiments) 1; Dispense 3 uL of [4/3x] […]
# Sequence of Papain (Carica papaya) (P00784 whole entry, looked up): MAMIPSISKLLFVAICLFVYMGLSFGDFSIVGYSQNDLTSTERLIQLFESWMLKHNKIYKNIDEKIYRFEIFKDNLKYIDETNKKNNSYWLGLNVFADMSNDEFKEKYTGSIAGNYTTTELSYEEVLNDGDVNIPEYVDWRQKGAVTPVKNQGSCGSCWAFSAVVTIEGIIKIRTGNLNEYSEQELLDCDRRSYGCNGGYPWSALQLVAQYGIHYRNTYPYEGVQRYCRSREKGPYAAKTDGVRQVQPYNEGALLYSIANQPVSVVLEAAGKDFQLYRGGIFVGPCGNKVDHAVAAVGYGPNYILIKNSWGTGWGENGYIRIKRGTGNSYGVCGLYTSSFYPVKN
structure (smiles),measurement,value
Cc1ccc(S(=O)(=O)N[C@@H](CCCCN)C(=O)CCl)cc1,Potency,647 nM (active)
